Source: PubChem BioAssay (NCATS)
Results filed as inconclusive are left out. Calls of active or inactive are those of the source. Unless noted, the call rests on the fitted dose curve; in most records, active means well fitted curve in either direction with a large enough effect (not every such curve was filed as active); inconclusive means small, poorly fitted or top-dose-only effect, or another doubt; inactive means flat fitted curve, though single readings scatter.

How the values were obtained:
[1] = biological target: Lysosomal acid glucosylceramidase (Homo sapiens) (UniProt P04062); test: Glucocerebrosidase-p2 (AID 348; in the data active means potency below about 10 µM; further: potency means the concentration at half of the fitted maximal effect); settings: purified GBA, blue fluorogenic substrate, 40 min
Sequence of Lysosomal acid glucosylceramidase (Homo sapiens) (P04062 whole entry, looked up): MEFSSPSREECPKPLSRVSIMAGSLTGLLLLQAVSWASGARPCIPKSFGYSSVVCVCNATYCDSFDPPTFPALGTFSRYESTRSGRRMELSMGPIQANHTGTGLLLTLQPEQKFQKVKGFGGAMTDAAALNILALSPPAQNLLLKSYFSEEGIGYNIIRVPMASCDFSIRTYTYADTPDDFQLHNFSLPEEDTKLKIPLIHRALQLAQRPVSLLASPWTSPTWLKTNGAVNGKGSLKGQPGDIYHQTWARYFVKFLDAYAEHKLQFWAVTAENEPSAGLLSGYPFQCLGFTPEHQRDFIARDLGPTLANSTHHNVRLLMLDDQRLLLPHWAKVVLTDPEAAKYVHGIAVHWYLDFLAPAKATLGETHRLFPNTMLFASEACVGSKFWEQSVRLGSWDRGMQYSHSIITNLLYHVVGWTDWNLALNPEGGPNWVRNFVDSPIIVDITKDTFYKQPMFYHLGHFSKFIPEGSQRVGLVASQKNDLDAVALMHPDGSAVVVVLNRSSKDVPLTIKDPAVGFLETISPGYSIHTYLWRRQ
Method in brief: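 Compounds titrated from 0.6 nM upwards against 0.2 nM enzyme in pH 5.9 citric acid/KH2PO4, taurocholate, tween-20; blue fluorogenic substrate 80 uM, 40 min room temperature, stopped and read Ex 365/Em 440 for AC50.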

[2] = biological target: Cytochrome P450 1A2 (Homo sapiens) (UniProt P05177); test: p450-cyp1a2 (AID 410; calls by dose curve; further: potency means the concentration at half of the fitted maximal effect;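 on activity change, negative = inhibition: -100% = full effect of reference inhibitor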); settings: recombinant CYP1A2, luciferin-ME demethylation, luminescence; series mostly up to 57 µM
Sequence of Cytochrome P450 1A2 (Homo sapiens) (P05177 whole entry, looked up): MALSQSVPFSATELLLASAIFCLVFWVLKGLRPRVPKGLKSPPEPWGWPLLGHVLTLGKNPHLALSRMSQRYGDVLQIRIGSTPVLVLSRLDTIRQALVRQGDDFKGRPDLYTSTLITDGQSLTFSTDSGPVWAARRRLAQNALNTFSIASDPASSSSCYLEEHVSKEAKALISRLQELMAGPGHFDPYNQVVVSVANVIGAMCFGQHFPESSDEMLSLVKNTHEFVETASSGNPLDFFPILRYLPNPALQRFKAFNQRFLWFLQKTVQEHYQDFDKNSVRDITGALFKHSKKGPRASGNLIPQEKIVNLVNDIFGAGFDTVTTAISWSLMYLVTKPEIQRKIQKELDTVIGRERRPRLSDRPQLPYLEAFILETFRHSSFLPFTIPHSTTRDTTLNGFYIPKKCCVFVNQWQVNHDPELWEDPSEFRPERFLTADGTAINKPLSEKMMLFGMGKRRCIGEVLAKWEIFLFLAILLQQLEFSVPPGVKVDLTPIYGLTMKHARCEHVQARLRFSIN
Method in brief: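 Inhibition was calculated relative to 57 uM furafylline (full inhibition). The reaction used human CYP1A2 at 20nM with Luciferin-ME at its Km, 100uM, driven by an NADPH-regenerating system for 60 min at room temperature.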

[3] = Stat Signaling Pathway (AID 446); settings: ME-180 SIE beta-lactamase reporter, IL-6 stimulated, 5 h; at 7.69 µM (top of the series) unless noted;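 further: ME-180 cervical cancer cells given 40 pM IL-6 alongside compound; SIE-controlled beta-lactamase reporter measured as 460/530 nm FRET emission ratio; on the % scale 0 is the no-effect control and ±100 the full control effect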
Method in brief: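 Reporter line: ME-180 cervical carcinoma, SIE-beta-lactamase. Treatment: compound with 40 pM IL-6, 5 hrs, 37 C, in low-serum OPTI-MEM with 10 mM HEPES pH 7.3. Detection: 460/530 nm fluorescence.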

[4] = biological target: Glucocorticoid receptor (Homo sapiens) (UniProt P04150); test: GR-EFC Redistribution (AID 451; calls by dose curve; further: potency means the concentration at half of the fitted maximal effect); settings: CHO-K1 GR-EFC translocation, beta-gal luminescence, 2 h
Sequence of Glucocorticoid receptor (Homo sapiens) (P04150 whole entry, looked up, the tested form may be a part): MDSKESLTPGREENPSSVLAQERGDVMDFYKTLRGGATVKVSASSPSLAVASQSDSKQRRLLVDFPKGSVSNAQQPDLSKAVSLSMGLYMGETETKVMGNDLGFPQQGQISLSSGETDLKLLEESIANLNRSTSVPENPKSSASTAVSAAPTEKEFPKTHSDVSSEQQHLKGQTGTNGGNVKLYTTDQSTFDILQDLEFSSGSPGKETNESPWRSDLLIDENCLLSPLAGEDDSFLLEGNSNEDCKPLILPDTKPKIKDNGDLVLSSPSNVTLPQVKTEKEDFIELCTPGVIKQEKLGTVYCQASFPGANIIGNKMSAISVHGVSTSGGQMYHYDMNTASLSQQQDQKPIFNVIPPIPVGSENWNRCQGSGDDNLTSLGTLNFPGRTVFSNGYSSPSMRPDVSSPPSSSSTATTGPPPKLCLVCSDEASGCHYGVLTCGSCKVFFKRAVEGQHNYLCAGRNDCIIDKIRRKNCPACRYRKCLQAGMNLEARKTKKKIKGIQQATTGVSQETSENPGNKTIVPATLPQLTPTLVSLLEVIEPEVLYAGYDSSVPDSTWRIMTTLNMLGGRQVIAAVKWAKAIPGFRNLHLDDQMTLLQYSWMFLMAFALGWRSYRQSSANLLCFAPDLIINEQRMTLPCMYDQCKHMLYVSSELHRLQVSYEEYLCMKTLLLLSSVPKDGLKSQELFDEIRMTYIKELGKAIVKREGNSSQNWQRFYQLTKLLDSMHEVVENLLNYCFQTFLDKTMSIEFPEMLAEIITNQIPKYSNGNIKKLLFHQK
Method in brief: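 Translocation of GR-ED fusion to nuclear EA restores b-gal, read by luminescence after 1 h room-temperature detection. Engineered CHO-K1 biosensor cells, 1,000/well, exposed 2 h at 37 C to titrations up to 46 uM final.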

[5] = biological target: Mitogen-activated protein kinase 10 (Mus musculus) (UniProt Q61831); test: JNK3 AlphaScreen Assay (AID 530); settings: JNK3 lysate, c-Jun phosphorylation; series mostly up to 57.1 µM;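 further: kinase came from lysate of stimulated human HepG2 cells; signal reports phosphorylation of biotinylated GST-cJun 1-79 at Ser73 with 10 µM ATP; on the % scale 0 is the no-effect control and ±100 the full control effect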
Method in brief: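 Room-temperature AlphaScreen kinase assay; pre-activated HepG2 lysate as JNK3 source, biotin-GST-cJun(1-79) substrate, 10 uM ATP, compound 15 min preincubation.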

[6] = biological target: 3',5'-cyclic-AMP phosphodiesterase 4B (Homo sapiens) (UniProt Q07343); test: qHTS Assay for Inhibitors of PDE-IV (AID 607; active means well fitted activation curve with a large enough effect in the main read-out, with a control signal flat, not every such curve was filed as active; further: % of control where 0% means no effect); settings: HEK293 ACTOne CNG channel cells, membrane potential fluorescence; series mostly up to 22.9 µM
Sequence of 3',5'-cyclic-AMP phosphodiesterase 4B (Homo sapiens) (Q07343 whole entry, looked up): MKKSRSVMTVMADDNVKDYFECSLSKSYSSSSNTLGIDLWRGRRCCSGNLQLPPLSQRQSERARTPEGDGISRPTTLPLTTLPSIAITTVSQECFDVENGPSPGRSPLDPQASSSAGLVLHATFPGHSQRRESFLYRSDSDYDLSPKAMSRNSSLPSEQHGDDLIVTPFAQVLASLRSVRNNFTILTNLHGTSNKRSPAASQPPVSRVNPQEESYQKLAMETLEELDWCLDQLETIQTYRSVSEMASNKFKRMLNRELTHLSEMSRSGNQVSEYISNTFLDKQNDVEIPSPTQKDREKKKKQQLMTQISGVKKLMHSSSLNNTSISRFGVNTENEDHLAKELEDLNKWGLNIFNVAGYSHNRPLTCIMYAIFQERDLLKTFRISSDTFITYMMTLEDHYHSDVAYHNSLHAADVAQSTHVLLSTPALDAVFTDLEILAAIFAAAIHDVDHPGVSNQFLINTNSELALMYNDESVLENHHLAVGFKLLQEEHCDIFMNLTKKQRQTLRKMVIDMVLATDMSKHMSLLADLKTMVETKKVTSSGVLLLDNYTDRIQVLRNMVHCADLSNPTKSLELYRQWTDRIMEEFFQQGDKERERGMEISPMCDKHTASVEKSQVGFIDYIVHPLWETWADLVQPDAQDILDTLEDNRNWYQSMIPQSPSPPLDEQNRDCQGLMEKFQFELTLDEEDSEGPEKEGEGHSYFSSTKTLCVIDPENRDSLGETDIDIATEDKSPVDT
Method in brief: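 Cell-based read-out of cAMP via a modified cyclic nucleotide-gated channel and membrane potential dye (535/590 nm) in HEK293 cells expressing PDE4 endogenously. Compounds tested up to 22.9 uM final; 100 uM RO 20-1724 reference.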

[7] = biological target: Cytochrome P450 2C9 (Homo sapiens) (UniProt P11712); test: qHTS Assay for Inhibitors and Substrates of Cytochrome P450 2C9 (AID 883; active means well fitted curve in the direction sought with a large enough effect; an effect the other way counts as inactive or inconclusive; further: potency means the concentration at half of the fitted maximal effect; nearly all actives have a fitted effect of over 60% in size); settings: recombinant CYP2C9, luciferin-H luminescence, 60 min; series mostly up to 57.1 µM
Sequence of Cytochrome P450 2C9 (Homo sapiens) (P11712 whole entry, looked up): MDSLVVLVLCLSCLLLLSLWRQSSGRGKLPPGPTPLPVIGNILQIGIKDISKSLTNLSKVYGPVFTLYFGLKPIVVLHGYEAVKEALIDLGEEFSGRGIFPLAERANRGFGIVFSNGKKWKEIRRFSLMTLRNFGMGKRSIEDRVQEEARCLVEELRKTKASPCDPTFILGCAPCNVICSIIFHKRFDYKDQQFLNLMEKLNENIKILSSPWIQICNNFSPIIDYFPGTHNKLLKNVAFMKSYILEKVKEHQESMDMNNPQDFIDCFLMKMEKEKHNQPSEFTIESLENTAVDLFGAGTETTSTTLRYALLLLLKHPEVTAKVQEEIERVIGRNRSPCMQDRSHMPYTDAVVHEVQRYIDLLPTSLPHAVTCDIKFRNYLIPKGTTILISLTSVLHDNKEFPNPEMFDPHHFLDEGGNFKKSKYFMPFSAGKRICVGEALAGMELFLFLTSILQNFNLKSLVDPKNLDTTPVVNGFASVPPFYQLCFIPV
Method in brief: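 Luminescent read-out of deoxyluciferin hydroxylation, normalized to 57uM sulphaphenazole (AC100). Reaction: 10nM enzyme, 100uM Luciferin-H (equal to KM), 25mM KPO4, 10 min compound preincubation, then 60 min with NADPH regeneration, both at 37C.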

[8] = qHTS Assay for Lipid Storage Modulators (AID 1519; calls by dose curve); settings: Drosophila S3 cells, BODIPY lipid droplet/cell ratio, laser cytometry, cells loaded with oleic acid; for activity change, negative = inhibition: at 57.5 µM (top of the series)
Method in brief: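 Cells seeded at 5,000 per well were treated with compounds over a concentration series and loaded with oleic acid (400 uM, as added). Lipid droplet fluorescence (488 nm excitation, 500-530 nm channel) was read by laser-scanning cytometry and normalized to 20 uM Triacsin C.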

[9] = Primary qHTS for small molecule stabilizers of the endoplasmic reticulum resident proteome: Secreted ER Calcium Modulated Protein (SERCaMP) assay (AID 1508630; active means well fitted curve in the direction sought with a large enough effect; an effect the other way counts as inactive or inconclusive; further: on the % scale 0 is the no-effect control and ±100 the full control effect); settings: SH-SY5Y GLuc-SERCaMP (Gaussia luciferase released on ER calcium loss) secretion, thapsigargin, luminescence; series mostly up to 38.4 µM
Method in brief: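 GLuc-SERCaMP-expressing SH-SY5Y cells, pretreated 16 h with compound, are challenged with thapsigargin to empty ER calcium stores; after 4 h, coelenterazine is added directly to the medium and luminescence is imaged.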

[10] = AP1 Signaling Pathway (AID 357); settings: ME-180 (cervical carcinoma) AP-1-bla reporter, EGF-induced, beta-lactamase ratio, 5 h; at 7.69 µM (top of the series) unless noted;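 further: ME-180 reporter cells stimulated with EGF at its EC50 level; on the % scale 0 is the no-effect control and ±100 the full control effect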
Method in brief: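 Modulation of EGF-driven AP-1 transcription was assessed with a beta-lactamase reporter in ME-180 cells. Compound and EC50 EGF were co-incubated 5 hours at 37 °C before 2.5-hour CCF4 loading at room temperature and dual-emission reading.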

[11] = biological target: Cytochrome P450 3A4 (Homo sapiens) (UniProt P08684); test: qHTS Assay for Inhibitors and Substrates of Cytochrome P450 3A4 (AID 884; active means well fitted curve in the direction sought with a large enough effect; an effect the other way counts as inactive or inconclusive; further: on the % scale 0 is the no-effect control and ±100 the full control effect; nearly all actives have a fitted effect of over 50% in size); settings: recombinant CYP3A4, Luciferin-PPXE luminescence; series mostly up to 57.1 µM
Sequence of Cytochrome P450 3A4 (Homo sapiens) (P08684 whole entry, looked up): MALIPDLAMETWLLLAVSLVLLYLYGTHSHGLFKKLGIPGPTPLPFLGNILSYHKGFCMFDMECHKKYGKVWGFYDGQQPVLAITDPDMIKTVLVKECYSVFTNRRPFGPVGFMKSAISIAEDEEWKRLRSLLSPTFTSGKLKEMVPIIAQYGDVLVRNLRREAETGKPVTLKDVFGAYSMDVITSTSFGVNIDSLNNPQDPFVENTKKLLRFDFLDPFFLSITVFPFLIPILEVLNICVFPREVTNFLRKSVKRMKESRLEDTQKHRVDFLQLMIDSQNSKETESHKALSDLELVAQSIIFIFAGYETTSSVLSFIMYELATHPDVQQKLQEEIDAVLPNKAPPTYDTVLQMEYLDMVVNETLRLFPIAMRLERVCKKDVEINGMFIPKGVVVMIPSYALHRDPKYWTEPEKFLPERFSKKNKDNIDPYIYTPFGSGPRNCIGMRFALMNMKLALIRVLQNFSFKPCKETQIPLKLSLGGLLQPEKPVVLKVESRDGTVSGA
Method in brief: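 20 nM human CYP3A4 with 25 uM Luciferin-PPXE (at KM) in 200 mM KPO4, preincubated 10 min with compound; NADPH regeneration started a 60 min RT reaction. Luciferin detected by luminescence, normalized to 57 uM ketoconazole as full inhibition.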

[12] = biological target: Cytochrome P450 3A4 (Homo sapiens) (UniProt P08684); test: qHTS Assay for Activators of Cytochrome P450 3A4 (AID 885; active means well fitted curve in the direction sought with a large enough effect; an effect the other way counts as inactive or inconclusive; further: nearly all actives have a fitted effect of over 65% in size; further: potency means the concentration at half of the fitted maximal effect); settings: recombinant CYP3A4, Luciferin-PPXE luminescence, 60 min; series mostly up to 57.1 µM
Method in brief: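 Signal was normalized against complete inhibition by 57 uM ketoconazole. The reaction used 20nM CYP3A4 with 25uM Luciferin-PPXE, 10-min compound preincubation and a 60-min NADPH-supported step at RT.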

[13] = NFAT Signaling Pathway (AID 444); settings: Jurkat NFAT-bla M1, carbachol, beta-lactamase ratio, 5 h; at 7.69 µM (top of the series) unless noted
Method in brief: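 Read-out: CCF4 FRET ratio (460 nm/530 nm) after 1 h RT dye loading, used for %activity and AC50 from titration series. Cells: Jurkat NFAT-β-lactamase/M1 line, treated with compound plus 1 uM carbachol for 5 h, 37 °C.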

[14] = biological target: Cytochrome P450 2D6 (Homo sapiens) (UniProt P10635); test: qHTS Assay for Inhibitors and Substrates of Cytochrome P450 2D6 (AID 891; active means well fitted curve in the direction sought with a large enough effect; an effect the other way counts as inactive or inconclusive; further: potency means the concentration at half of the fitted maximal effect; nearly all actives have a fitted effect of over 60% in size); settings: recombinant CYP2D6, luciferin-ME EGE luminescence; series mostly up to 57.1 µM
Sequence of Cytochrome P450 2D6 (Homo sapiens) (P10635 whole entry, looked up): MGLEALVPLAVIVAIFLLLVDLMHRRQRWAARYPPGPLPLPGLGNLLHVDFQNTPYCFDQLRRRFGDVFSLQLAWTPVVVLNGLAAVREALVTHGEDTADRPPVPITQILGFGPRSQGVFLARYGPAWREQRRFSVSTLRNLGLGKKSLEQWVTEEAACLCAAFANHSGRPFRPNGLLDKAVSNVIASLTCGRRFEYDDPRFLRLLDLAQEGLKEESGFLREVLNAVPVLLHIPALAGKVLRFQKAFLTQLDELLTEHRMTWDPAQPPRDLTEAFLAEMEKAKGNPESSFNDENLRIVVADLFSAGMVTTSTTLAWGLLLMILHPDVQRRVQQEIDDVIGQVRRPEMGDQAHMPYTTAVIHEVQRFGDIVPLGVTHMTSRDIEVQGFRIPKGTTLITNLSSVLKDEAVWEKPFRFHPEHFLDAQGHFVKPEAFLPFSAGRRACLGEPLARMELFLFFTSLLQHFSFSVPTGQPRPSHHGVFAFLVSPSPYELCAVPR
Method in brief: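 Human CYP2D6 (5 nM) with 30 uM Luciferin-ME EGE (at Km) in 100 mM KPO4, compound preincubated 10 min, then NADPH regeneration system for 60 min at room temperature. Luciferin read by luminescence; normalized to 1.43 uM quinidine.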

[15] = biological target: Cytochrome P450 2C19 (Homo sapiens) (UniProt P33261); test: qHTS Assay for Inhibitors and Substrates of Cytochrome P450 2C19 (AID 899; active means well fitted curve in the direction sought with a large enough effect; an effect the other way counts as inactive or inconclusive; further: potency means the concentration at half of the fitted maximal effect; nearly all actives have a fitted effect of over 60% in size); settings: recombinant CYP2C19, luciferin-H EGE luminescence; series mostly up to 57.1 µM
Sequence of Cytochrome P450 2C19 (Homo sapiens) (P33261 whole entry, looked up): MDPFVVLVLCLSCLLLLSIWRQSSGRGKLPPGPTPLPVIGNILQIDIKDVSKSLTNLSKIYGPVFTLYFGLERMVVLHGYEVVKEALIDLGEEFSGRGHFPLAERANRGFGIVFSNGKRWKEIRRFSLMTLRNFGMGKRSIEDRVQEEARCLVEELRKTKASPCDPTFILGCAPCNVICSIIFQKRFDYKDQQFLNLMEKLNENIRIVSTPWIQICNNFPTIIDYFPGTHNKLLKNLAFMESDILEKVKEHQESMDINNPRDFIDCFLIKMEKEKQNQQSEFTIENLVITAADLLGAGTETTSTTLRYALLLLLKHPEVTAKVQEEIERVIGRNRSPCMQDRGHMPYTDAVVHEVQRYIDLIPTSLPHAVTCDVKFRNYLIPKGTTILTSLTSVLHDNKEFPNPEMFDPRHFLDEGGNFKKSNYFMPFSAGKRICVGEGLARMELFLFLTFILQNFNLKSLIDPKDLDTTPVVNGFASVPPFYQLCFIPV
Method in brief: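 Luminescence readout of luciferin formed from 10uM Luciferin-H EGE (KM level) by 5 nM CYP2C19 in 50mM KPO4. 60 min NADPH-driven reaction at 37C after 10 min compound preincubation; data scaled to 57uM ketoconazole inhibition.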

[16] = measured here: cell count channel max response
[17] = measured here: lipid channel max response

| SMILES | Potency [1] | Potency [2] | activity, negative = inhibition [3] | Potency [4] | Potency [5] | Potency [6] | Potency [7] | activity change, negative = inhibition [8] | max response [8, 16] [%] | max response [8, 17] [%] | outcome [9] | activity change, negative = inhibition [10] | Potency [11] | Potency [12] | activity change, negative = inhibition [13] | Potency [14] | Potency [15] |
| --- | --- | --- | --- | --- | --- | --- | --- | --- | --- | --- | --- | --- | --- | --- | --- | --- | --- |
| O=C(c1cccc(F)c1)N1CCC2(CCCN(C(c3ccccc3)c3ccccc3)C2)CC1 | > 11.4 µM (inactive) | 6.31 µM (active) | 17.2% (inactive) | > 46 µM (inactive) | inactive | inactive | 3.16 µM (active) | 2.12% (inactive) | 14.6 | 19.7 | inactive |  |  |  |  |  |  |
| Cn1cccc1C(=O)N1CCC2(CC1)CCN(C(c1ccccc1)c1ccccc1)CC2 | > 11.4 µM (inactive) |  | -4.66% (inactive) | > 46 µM (inactive) | inactive | inactive |  | -19.5% (inactive) | 11.8 | -8.47 | inactive | -3.6% (inactive) | inactive | 15.8 µM (active) |  |  |  |
| O=C(c1ccncc1)N1CCC2(CC1)CN(c1ccccn1)C2 | > 11.4 µM (inactive) |  |  | > 46 µM (inactive) | inactive | inactive |  | 3.6% (inactive) | 0.68 | 6.79 | inactive | 24.8% (inactive) |  |  |  |  |  |
| COc1ccccc1CN1CCC2(CC1)CCN(C(=O)c1csnn1)CC2 | > 11.4 µM (inactive) |  | -5.49% (inactive) | > 46 µM (inactive) | inactive | inactive |  | 5.71% (inactive) | 16.4 | 24.4 | inactive | 0.316% (inactive) |  | inactive |  |  |  |
| CC(C)CN1CCCC2(CCN(C(=O)c3cnccn3)CC2)C1 | > 11.4 µM (inactive) | inactive | 7.99% (inactive) | > 46 µM (inactive) | inactive | inactive |  | 1.42% (inactive) | 5.13 | 9.23 | inactive |  |  | inactive |  |  |  |
| CS(=O)(=O)N1CCC2(CC1)CN(c1ccccc1)C2 | > 11.4 µM (inactive) | 20 µM (active) | -8.44% (inactive) | > 46 µM (inactive) | inactive | inactive |  | 0.887% (inactive) | 14 | 17.6 | inactive |  |  |  | 24.3% (inactive) | 1.26 µM (active) |  |
| COc1ccc(C(=O)N2CCC3(CCN(Cc4ccc(C#N)cc4)CC3)CC2)cc1 | > 11.4 µM (inactive) | 12.6 µM (active) | 0.785% (inactive) | > 46 µM (inactive) | inactive | inactive |  | 1.02% (inactive) | 16.6 | 21 | inactive |  |  |  |  |  |  |
| COC(=O)N1CCC2(CCCN(c3ccccn3)C2)CC1 | > 11.4 µM (inactive) |  | -6.11% (inactive) | > 46 µM (inactive) | inactive | inactive |  | 1.3% (inactive) | 13.5 | 15.8 | inactive | -5.95% (inactive) |  |  |  |  | 3.16 µM (active) |
